Source: PubChem BioAssay AID602438 (Sanford-Burnham Center for Chemical Genomics, 2012)
The campaign covered roughly 360,000 compounds. About 3,100 (0.86%) were called active. This is one part of a sample in which actives are shown more often than they occur.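 How the source made its calls: active means inhibition or corrected inhibition above about 18%, plus a signal ratio from 0.5 to 1.5 (limit read from the data, passing the limit was not always enough); inactive means the rest.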

target: Neuropilin-1 (Homo sapiens) (UniProt O14786); assay: modulators of CendR peptide binding to NRP-1, primary screen, biochemical, fluorescence polarization, uHTS (AID 602438); settings: FAM-RPARPAR peptide binding to NRP-1, fluorescence polarization; at 25 µM; stronger effect = higher value
Sequence (O14786 whole entry, looked up): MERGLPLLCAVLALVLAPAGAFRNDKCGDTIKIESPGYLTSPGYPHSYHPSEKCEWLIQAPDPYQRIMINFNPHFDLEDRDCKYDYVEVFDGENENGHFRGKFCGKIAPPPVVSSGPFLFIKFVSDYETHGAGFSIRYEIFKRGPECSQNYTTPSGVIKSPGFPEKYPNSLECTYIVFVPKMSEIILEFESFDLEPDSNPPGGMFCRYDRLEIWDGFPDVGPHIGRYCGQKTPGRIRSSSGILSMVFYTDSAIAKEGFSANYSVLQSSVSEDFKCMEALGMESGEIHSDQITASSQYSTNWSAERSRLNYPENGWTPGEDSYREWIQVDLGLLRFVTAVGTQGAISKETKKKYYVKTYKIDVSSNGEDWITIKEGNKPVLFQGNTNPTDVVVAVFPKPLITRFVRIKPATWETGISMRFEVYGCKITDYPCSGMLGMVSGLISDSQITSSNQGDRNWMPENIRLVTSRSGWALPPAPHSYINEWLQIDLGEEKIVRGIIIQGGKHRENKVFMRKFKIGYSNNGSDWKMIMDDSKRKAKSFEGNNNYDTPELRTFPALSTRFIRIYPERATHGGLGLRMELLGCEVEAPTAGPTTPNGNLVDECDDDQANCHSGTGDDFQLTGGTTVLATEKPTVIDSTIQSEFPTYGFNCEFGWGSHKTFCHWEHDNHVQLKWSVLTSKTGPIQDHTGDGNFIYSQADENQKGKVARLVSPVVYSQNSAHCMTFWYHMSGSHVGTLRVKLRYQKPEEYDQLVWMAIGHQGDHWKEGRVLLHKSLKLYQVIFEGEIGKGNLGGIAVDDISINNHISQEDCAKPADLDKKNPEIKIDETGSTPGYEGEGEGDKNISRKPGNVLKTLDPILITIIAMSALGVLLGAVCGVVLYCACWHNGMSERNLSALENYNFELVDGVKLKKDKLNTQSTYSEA

inhibition, active:
CCOC(=O)N1CCN(C(=O)CNC(=O)Cc2ccc(Cl)cc2)CC1 24.6%, O=C(COc1ccc(/C=N/NS(=O)(=O)c2ccccc2)cc1)NCCc1ccccc1 31.8%, CN(C)S(=O)(=O)Oc1ccccc1C(=O)Nc1ccccc1Cl 50.6%, N#Cc1cccc(CN2CCC(=O)N(CCO)CC2)c1 21.1%, COc1ccc(-c2nonc2NC(=O)c2oc3ccc(F)cc3c2C)cc1OC 30.3%, CC(=O)N1c2ccc(S(=O)(=O)N3CCC(C(=O)NC4CCCCC4C)CC3)cc2CC1C (centres undefined) 21.3%, COc1ccc(COCCN2CCN(S(=O)(=O)c3ccccc3)CCC2=O)cc1 28.5%, CCOC(=O)C1=CCC(c2ccc(F)cc2)N(S(=O)(=O)c2ccc(C)cc2)C1 (centres undefined) 19.9%, C=C(C)C1CC=C(C)/C(=N\NC(=O)CNc2ccccc2OC)C1 (centres undefined) 20.9%, CC1O[C@@H](OC2C(O)C(C)O[C@H](OC(=O)[C@]34CCC(C)(C)C[C@H]3C3=CCC5[C@@]6(C)CC(O)C(O[C@@H]7OC(CO)C(O)[C@@H](O)[C@@H]7O)[C@@](C)(C(=O)O)C6CC[C@@]5(C)[C@]3(CO)CC4)C2O[C@H]2OC(C)[C@@H](O[C@@H]3OCC(O[C@@H]4OC(CO)C(O)[C@H](O)C4O)[C@@H](O)[C@@H]3O)[C@H](O)C2O)C(O)C(O)C1O (some centres undefined) 36.2%, COc1ccc(C(=O)COC(=O)c2ccc([N+](=O)[O-])s2)cc1OC 24.3%, CCOC(=O)c1cc(NC(=O)c2ccc(Cl)cc2)c(=O)oc1-c1ccccc1 24.4%, Cc1ccc(C2=Nc3c(ccc4ccccc34)C(c3ccncc3)=NN2)cc1 25.8%, COc1ccc(Nc2nc(-c3cccnc3)nc3ccccc23)cn1 55.4%, Cn1c(NN)nc2sc3c(c2c1=O)CCC3 17.4%, COc1ccc(OC)c(S(=O)(=O)Nc2c(C)nn(C)c2C)c1 16.5%, COc1ccccc1N(CCOc1ccccc1)S(=O)(=O)c1ccccc1 26.1%, COc1cc(Br)c(-c2sc(Nc3ccccc3)n[n+]2-c2ccccc2)cc1OC 23.7%

inhibition, inactive:
O=C(NCCN1CCOCC1)c1ccccc1N1C(=O)[C@@H]2Cc3c([nH]c4ccccc34)C(c3cccc(Cl)c3)N2C1=O (some centres undefined) -5.5%, CC1CCCCN1CCCNC(=O)Cn1ncc2c([nH]c3ccccc32)c1=O (centres undefined) 6.7%, O=C(CS(=O)(=O)c1ccc(C(F)(F)F)cn1)NNC(=O)c1ccccc1 -6.4%, CCOc1ccc2c(c1)C(c1ccc(C)cc1)=NNC(c1ccc(C)cc1)=N2 5.9%, CN(CC(=O)NCCc1ccc(S(N)(=O)=O)cc1)CC(=O)Nc1ccc(F)c(F)c1F 7.4%, O=C(CSc1nnc(-c2cnccn2)n1Cc1ccco1)c1ccc(Cl)c(Cl)c1 3.3%, O=C(OCc1ccc([N+](=O)[O-])cc1)C1CC(=O)N(Cc2ccccc2Cl)C1 (centres undefined) -11.4%, S=c1[nH]nc(Nc2ccccc2)s1 0.6%, CCCC(C(=O)n1nc(C)cc1C)C(NS(=O)(=O)c1ccc(C)cc1)c1ccccc1 (centres undefined) -0.9%, CC1CC1C(=O)OCC(=O)Nc1cccc(F)c1 (centres undefined) 5.8%, CCCCC(=O)N(C)c1c(CC)nc2c(OCc3ccc(S(C)(=O)=O)cc3)cccn12 1.6%, COc1ccc(NS(=O)(=O)c2ccc(C)c(C(=O)NCC(c3cccs3)N3CCOCC3)c2)cc1 (centres undefined) 6.2%, CC1C(=O)N(Cc2ccccc2)c2ccccc2N1C(=O)c1ccccc1 (centres undefined) 1.5%, COc1cccc(C2/C(=C(/O)c3ccc(F)cc3)C(=O)C(=O)N2CCN(C)C)c1 (centres undefined) 4%, CC(Oc1cc2oc(=O)c3c(c2cc1Cl)CCCC3)C(=O)NCc1ccncc1 (centres undefined) -1.5%, CCc1nnc(NC(=O)CSc2nnc(COc3ccc(C#N)cc3)n2-c2ccccc2)s1 0.5%, COC(=O)CCCC1=CC2=C(c3ccccc3)C(=O)C(C)(OC(=O)C3CCCC3)C(=O)C2=CN1c1ccc(OC)cc1 (centres undefined) -6.8%, CCc1[nH]nc(C(=O)N2CCCC(CNS(=O)(=O)c3cccs3)C2)c1C (centres undefined) 3.8%, Cc1ccc(CNS(=O)(=O)c2ccc3c(c2)N(C)CCO3)cc1 -8.8%, O=C(Cc1ccccc1)Nc1cccc(C(=O)N/N=C/c2ccco2)c1 -32.3%, CCN(CC)P(=O)(C(NC(=O)OC)C(F)(F)C(F)(F)C(F)(F)C(F)F)N(CC)CC (centres undefined) 0.3%, COc1ccc(C2CC(c3cccs3)=NN2C(=O)CSc2nnc(N)s2)cc1OC (centres undefined) 0.7%, C/C(N)=C(\C#N)C(=O)NCCc1ccccn1 -1.8%, O=C(c1c(F)cccc1Cl)N1CCN(S(=O)(=O)c2ccc3c(c2)OCCCO3)CC1 2.8%, O=C(OCc1ccccc1)N1CCC2CC1c1cc(N3CCN(S(=O)(=O)c4cc(Cl)cc(Cl)c4)CC3)ccc12 (centres undefined) 7.8%, CCc1nc(SCC(=O)Nc2ccccc2OC)n[nH]1 4.2%, COc1ccc(CCc2nc(-c3cccs3)no2)cc1 -5.8%, COc1ccc2oc(N)c(C=O)c(=O)c2c1 13.3%, CC(=O)NC(Cc1ccc(F)cc1)C(=O)O (centres undefined) -13.6%, CCOC(=O)C1=CC[C@@H](c2ccncc2)N(S(=O)(=O)c2ccc(C)cc2)C1 13.9%, CCN(CC(=O)Nc1c(F)cccc1F)C(=O)c1cnc(C)cn1 3.1%, O=C(CC1SC(=Nc2ccccc2F)N(CCN2CCOCC2)C1=O)Nc1ccc(F)cc1F (centres undefined) -6.8%, Cc1ccc(CN2CCCOCCS2(=O)=O)cc1 4%, Cc1cc(OCCOc2cccc3cccnc23)c(C)cc1Cl -14.2%, COCC1CCCN(C(=O)c2ccc3oc(C(C)C)nc3c2)C1 (centres undefined) -5.1%, CCc1nc2c(OCc3ccc(C(=O)OC)cc3)cccn2c1N(C)C(=O)C(C)C 13.8%, Cc1ccc2c(c1)N(CCCC(=O)NCc1cccnc1)C(=O)CO2 12.9%, O=C(Nc1nnc(COc2ccccc2)s1)Nc1ccccc1F -10.8%, CN(CCCNC(=O)CN1C(=O)CC(C)(C)S(=O)(=O)c2ccccc21)C1CCCCC1 12.4%, Cc1cc(C)c(S(=O)(=O)N2C=CC(C(F)(F)F)=NCC2)c(C)c1 3.5%, CCN(CC)S(=O)(=O)c1ccc(CNC(=O)CN2C(=O)NC3(CCc4ccccc43)C2=O)cc1 (centres undefined) -10.1%, CC[C@@]1(C(=O)OC)N[C@H](CN(C)C(C)=O)[C@@H]2C(=O)N(C)C(=O)[C@@H]21 -0.8%, CC(C)Oc1ccc(CC(=O)NNC(=S)Nc2ccc(Br)cc2)cc1 1.7%, Cc1noc(C)c1CSc1nnc2ccc3ccccc3n12 10.5%, CO[C@@H]1CN(C)C(=O)c2cc(NC(=O)Nc3cc(F)ccc3F)ccc2OC[C@H](C)N(C(=O)c2ccccn2)C[C@@H]1C 2.7%, C[C@H](CO)N1C[C@H](C)[C@@H](CN(C)C(=O)c2cnccn2)Oc2ncc(Br)cc2C1=O 2.9%, Cc1ccc(CC2CC(=O)N(c3nc(C)cc(C)n3)C2=O)cc1 (centres undefined) 13.2%, O=C(NCc1ccccc1Cl)C1CCN(c2ncnc3c2nc2n3CCCCC2)CC1 13.7%, CNS(=O)(=O)c1cccc(C(=O)NC2CCCc3ccccc32)c1 (centres undefined) -7.1%, COc1cc2c(cc1OC)C(C(C)C)=NC(C)(C)C2 -1.6%, O=C(c1ccc(N2CCCC2=O)cc1)N1CCN(c2ccc(C(F)(F)F)cc2[N+](=O)[O-])CC1 -0.8%, O=C(c1ccc(F)cc1)C1CCN(Cc2cn[nH]c2-c2ccccc2)CC1 -10.4%, COc1ccc(Cl)cc1NC(=O)NC(C)C(C)(C)C (centres undefined) -1.8%, COC(=O)c1c(C)[nH]c(C(=O)NCCc2ccc(S(N)(=O)=O)cc2)c1C -1.4%, COC(=O)Nc1nc2ccc(Sc3ccccc3)cc2[nH]1 -0.3%, CCC(C(=O)NC1CCCC1)N(C(=O)c1snc(C(N)=O)c1N)c1ccc2c(c1)OCCO2 (centres undefined) 5.9%, CC1(C)C2CC[C@]3(C)C(CC=C4[C@@H]5C[C@@](C)(CO)CC[C@]5(C(=O)O)CC[C@]43C)[C@@]2(C)CC[C@@H]1O (some centres undefined) -11.3%, Cc1ccc(Nc2nnc(SC(C)C(=O)NC3CC3)s2)cc1 (centres undefined) -8.1%, CCOC(=O)C1=CC[C@@H](c2ccccc2)N(S(=O)(=O)c2ccc(C)cc2)[C@H]1c1ccc(CC)cc1 11.1%, CC(=O)Nc1cccc(NC(=O)CSc2nccn2Cc2ccc(F)cc2)c1 0.6%, O=C(CCNC(=O)C1CCN(S(=O)(=O)c2ccccc2)CC1)NC1CC1 -0.4%, CCOC(=O)N1CCN(C(=O)C(C)NC(=O)c2ccco2)CC1 (centres undefined) 5.9%, CCCN(CC1CC1)C(=O)COC(=O)c1ccc(C)cc1O -9.9%, COC(CNC(=O)c1ccc2c(c1)ncn2-c1cc(C)cc(C)c1)OC -2.4%, CCCCCCCCCCOC(=O)C[N+](C)(C)CC1CCCCC1O (centres undefined) 18.2%, COC(=O)C1CCN(C(=O)c2ccc3oc(Cc4ccc(Cl)cc4)nc3c2)CC1 8.2%, CCc1cc2c(=O)c(-c3nc4ccccc4n3C)c(CCCC(=O)O)oc2cc1OC(=O)C(C)(C)C 3.6%, O=C(c1ccc(N2CCOCC2)c([N+](=O)[O-])c1)N1CCN(S(=O)(=O)c2cccs2)CC1 -14%, CNC(=O)N1c2ccccc2C=Cc2ccccc21 2.6%, Cc1cccc(N(C(=O)c2ccc(CN3CCOCC3)o2)C(C(=O)NC2CCCCC2)c2ccc(F)cc2)c1 (centres undefined) -7.1%, CC(OC(=O)c1cccnc1Cl)C(=O)NC1CCCCC1 (centres undefined) 0.1%
